The campaign covered roughly 310,000 compounds. About 1,200 (0.39%) were called active. The rule behind the calls is not given here. Only a sample is shown. Results with a measured potency or affinity are listed apart.
molecular target: Large T antigen (Simian virus 40) (UniProt P03070); test: TAg ATPase/helicase activity blockers – biochemical (AID 1903); conditions: SV40 large T antigen ATPase/helicase inhibition assay; at 20 µM; stronger effect = higher value
Sequence (P03070 whole entry, looked up): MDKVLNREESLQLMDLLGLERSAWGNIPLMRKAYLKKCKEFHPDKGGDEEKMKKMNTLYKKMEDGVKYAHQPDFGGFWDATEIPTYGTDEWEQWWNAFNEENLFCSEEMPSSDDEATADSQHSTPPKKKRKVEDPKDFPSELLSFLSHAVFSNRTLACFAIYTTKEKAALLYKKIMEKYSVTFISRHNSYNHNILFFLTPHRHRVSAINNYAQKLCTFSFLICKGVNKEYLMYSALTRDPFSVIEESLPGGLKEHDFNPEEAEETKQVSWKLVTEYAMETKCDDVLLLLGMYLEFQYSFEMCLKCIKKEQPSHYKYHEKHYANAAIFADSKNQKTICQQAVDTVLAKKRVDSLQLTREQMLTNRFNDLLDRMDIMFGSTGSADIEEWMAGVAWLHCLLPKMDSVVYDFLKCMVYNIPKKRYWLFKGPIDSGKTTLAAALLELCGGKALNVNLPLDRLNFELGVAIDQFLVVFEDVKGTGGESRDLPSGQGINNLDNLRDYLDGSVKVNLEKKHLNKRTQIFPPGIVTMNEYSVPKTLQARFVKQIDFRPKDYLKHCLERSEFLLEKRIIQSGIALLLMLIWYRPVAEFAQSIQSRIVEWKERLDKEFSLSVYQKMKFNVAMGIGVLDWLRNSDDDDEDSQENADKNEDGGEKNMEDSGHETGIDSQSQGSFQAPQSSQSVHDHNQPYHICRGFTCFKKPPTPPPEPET

inhibition, inactive:
COc1ccc(/C=C2\CCC(C3CCCC3)C2=O)c(OC)c1OC (stereo not given) 15.3%
Cc1ccc(S(=O)(=O)Nc2ccc(Oc3cccnc3)nc2)cc1 9.11%
CC(=O)Nc1ccc(SC[C@H](c2ccccc2)N2CCN(CCc3ccccc3)CCC2=O)cc1 16.3%
COc1ccc(-c2nnc(-c3cc4ccccc4oc3=O)o2)cc1 -1.16%
O=C(C1CCCN(Cc2cccc(Cl)c2)C1)N1CCCCC1 (stereo not given) 2.11%
COc1cc(SC)ccc1C(=O)Nc1ncc(Cl)cc1Cl -2.54%
CNC(=S)N/N=C/c1cn(CCOc2ccc(OC)cc2)c2ccccc12 6.11%
Cc1c(CN(C)C)c2c(n1Cc1ccccc1)C(=O)c1ccccc1-2 2.92%
CCOc1cc(/C=N/n2cnnc2)cc(Br)c1O 23.3%
CCOc1cc(/C=N/n2c(C)nnc2C)ccc1O 27.2%
Clc1ccccc1Cn1nc(-c2ccccc2)nc1-c1ccccc1 1.23%
Cn1ccnc1SCC(=O)Nc1cc(C(F)(F)F)ccc1N1CCOCC1 7.01%
COC(=O)c1ccc2c(=O)n(-c3ccc(OC)cc3)c(=S)[nH]c2c1 6.42%
O=C(COC(=O)CCC1CCCC1)NCc1ccc(Cl)cc1 17.3%
COC(=O)c1cn(CCOc2ccccc2F)c2ccccc12 1.53%
O=[N+]([O-])c1cn(Cc2ccc(Cl)cc2)cn1 1.06%
CCOc1cc(/C=C2\C(=O)N(c3cccc(C(F)(F)F)c3)C(=O)c3ccccc32)ccc1O 9.18%
Cc1cccc(N2C(=O)/C(=C\c3ccc(C(=O)O)cc3)c3ccccc3C2=O)c1 36.5%
CC(C)c1nnc(NC(=O)c2cccnc2)s1 2.86%
OC1CCN(C(=S)Nc2ccc(Oc3ccccc3)cc2)CC1 -15.6%
O=C(Nc1ccccc1)NC1(C(=O)N2CCC(O)CC2)CCCCC1 4.76%
C/C(=N\NC(=O)C(C)Sc1ccccc1)C(C)(C)C (stereo not given) 17.5%
CC(CCc1ccc(O)cc1)NCc1ccc(Br)cc1 (stereo not given) 3.95%
OCCc1ccc(O)cc1 27%
N/C(=N\OC(=O)Cc1cccs1)c1cccc([N+](=O)[O-])c1 3.85%
COc1cc(Br)c(C2C(C#N)=C(N)Oc3n[nH]c(-c4cccnc4)c32)cc1OC (stereo not given) 18.6%
COc1cc(OC)cc(C2C(C#N)=C(N)Oc3n[nH]c(-c4cccnc4)c32)c1 (stereo not given) 16.8%
COc1cc(OC)c2c(c1)C(=O)OC2OC (stereo not given) 2.96%
CC(NC(=O)CS(=O)(=O)c1ccccc1)c1ccccc1 (stereo not given) 25%
O=C(c1ccc2ncsc2c1)N1CCN(c2ccccc2Cl)CC1 11.3%
COc1ccc(-c2cccc(C(=O)N3CCOCC3)c2)cc1 9.81%
O=C(c1ccc2ccccc2c1)N1CCCC1 0.92%
O=C(c1ccc2ccccc2c1)N1CCN(c2ccccc2)CC1 10.3%
O=C(c1cccc(-c2ccc(O)cc2)c1)N1CCN(c2ccc(F)cc2)CC1 1.57%
O=C(c1ccc2ncsc2c1)N1CCCCC1 18.2%
CCOC(=O)c1nn(-c2ccc(F)cc2)c(=O)cc1OCC(=O)N1CCN(c2ccccc2)CC1 5.17%
CCN(CC)C(=O)C[n+]1ccc(C(N)=O)cc1 4.68%
Fc1ccccc1/C=N/n1c(COc2ccccc2)n[nH]c1=S 6%
Cc1cc(Br)cc(Cl)c1OCC(=O)NC(=O)NCc1ccccc1 1.39%
CCN1C(=O)[C@H]2[C@@H](c3ccc(C)cc3)N3C(=O)N(c4ccc(C(F)(F)F)cc4)C(=O)[C@@]3(Cc3ccccc3)[C@H]2C1=O 4.67%
CC(C)C[C@H](NC(=O)CCn1nnc2ccccc2c1=O)C(=O)O 9.82%
O=C(O)CNC(=S)N(Cc1ccccc1F)C1CCCCC1 4.15%
O=C(Oc1ccc(-c2cnc3ccccc3n2)cc1)c1cccc([N+](=O)[O-])c1 3.96%
O=C(Oc1ccc(-c2cnc3ccccc3n2)cc1)c1cc([N+](=O)[O-])ccc1Cl 7.12%
COCC(C)NC(=O)c1noc2c1CCc1cc(OC)ccc1-2 (stereo not given) -0.97%
CCOc1ccc(NCc2cc3cc(OC)ccc3[nH]c2=O)cc1 28.1%
Cc1ccc2nc(-c3ccccc3N)[nH]c2c1 -2.07%
Cc1ccc2nc(-c3cccc(N)c3)[nH]c2c1 5.37%
CCOC(=O)c1c(S(=O)(=O)NCc2ccc(C)o2)c(C)n(C)c1C 2.28%
COc1ccc(CCC(=O)Nc2ccc(N3CCOCC3)cc2)cc1 8.67%
c1cc(CNc2ccc(N3CCOCC3)cc2)ccn1 1.95%
COc1ccc(OCC(=O)Nc2ccc(N3CCOCC3)cc2)cc1 12.4%
CC(C)c1ccc(CNc2ccc(N3CCOCC3)cc2)cc1 9.24%
COc1cccc2cc(C(=O)N(Cc3cccs3)CC3CCCO3)c(=O)oc12 (stereo not given) 5.05%
CCn1cc(C2=NC(c3ccccc3)CO2)c2ccccc21 (stereo not given) 14.4%
Cc1ccc(Sc2ncnc(N)c2[N+](=O)[O-])cc1 2.16%
CNc1cc(Cl)nc(SC)n1 5.2%
CSc1nc(Cl)cc(Nc2ccccc2N)n1 22%
CCNC(=O)O/N=C1\CCCCC1c1ccc([N+](=O)[O-])cc1[N+](=O)[O-] (stereo not given) 11.8%
N#C/C(=C\c1coc2ccccc2c1=O)C(N)=S 11.5%
O=C1NN(c2ccccc2)C(=O)/C1=C\c1coc2ccc(O)cc2c1=O 51.3%
COc1ccc(CCNC(=O)C/C(C)=N/NC(=O)C23CC4CC(CC(C4)C2)C3)cc1OC 5.44%
COc1ccc(-n2c(C)cc(/C=C3\SC(=S)N(Cc4ccco4)C3=O)c2C)cc1 2.87%
COc1ccc(NC(=O)CC2C(=O)N(Cc3ccco3)C(=S)N2C(C)C)cc1 (stereo not given) 12%
COC(=O)C1=C(C)N(Cc2ccco2)C(=O)/C1=C\c1ccc(N(C)C)cc1 3.05%
COC(=O)C1=C(C)N(Cc2ccco2)C(=O)/C1=C\c1ccc([N+](=O)[O-])cc1 31.3%
COc1ccc(N2C(=O)CC(c3cc(OC)c(OC)c(OC)c3)CC2=O)cc1 8.69%
COC(=O)c1nn(-c2nc(-c3ccc(OC)c(OC)c3)cc(C(F)(F)F)n2)cc1[N+](=O)[O-] 9.35%
Cc1ccc(Sc2ccc(/C=C3/C(=O)NN(c4ccccc4)C3=O)o2)cc1 20.1%
COc1ccc(Sc2ccc(/C=C3\C(=O)NN(c4ccccc4)C3=O)o2)cc1 32.2%
N=C1/C(=C\c2ccc(-c3cc(Cl)cc(Cl)c3)o2)C(=O)N=C2SC=C(c3ccccc3)N12 -1.62%
O=C1NN(c2cccc(Br)c2)C(=O)/C1=C/c1ccc(-c2cc([N+](=O)[O-])ccc2O)o1 38.2%
O=C1NN(c2ccc(Cl)c(Cl)c2)C(=O)/C1=C/c1ccc(-c2ccccc2C(=O)O)o1 28.4%
O=C1NN(c2ccccc2)C(=O)/C1=C/c1ccc(Sc2ccc(Cl)cc2)o1 11.2%
COC(=O)c1ccc(N2NC(=O)/C(=C/c3ccc(-c4ccc(Cl)c(C(=O)O)c4)o3)C2=O)cc1 37%
N=C1/C(=C\c2ccc(-c3cccc(Cl)c3)o2)C(=O)N=C2SC=C(c3ccccc3)N12 7.39%
COc1ccccc1N1CCN(CC(O)c2ccccc2)CC1 (stereo not given) -5.22%
CC(=O)Nc1nc2ccc(S(=O)(=O)N3CCCCC3)cc2s1 11.1%
CCSC1=NCCN1S(=O)(=O)c1ccc(NC(C)=O)cc1 4.92%
CN(C(=O)c1ccc2c(c1)CCN2S(C)(=O)=O)c1ccccc1 -0.23%
Cc1cc(C)c2c(=O)[nH]c(SCc3ccccc3C)nc2n1 1.53%
CCC(=O)Oc1ccc(C(=O)Nc2cccc(NC(=O)c3ccco3)c2)cc1 -2.07%
Cc1ccc(OCC(=O)Nc2ccc(F)cc2)c([N+](=O)[O-])n1 6.19%
Cc1ccc(NC(=O)C2CCN(S(=O)(=O)c3cnc[nH]3)CC2)cc1C 12%
COc1ccccc1OCC(=O)Nc1nonc1NC(=O)COc1ccccc1OC 11.7%
CC(=O)Nc1ccc(N2CC(C)(C)C2=O)cc1 14.5%
COc1ccc(F)cc1S(=O)(=O)N1CCCC(C)C1 (stereo not given) 4.43%
OCCC1CN(Cc2cccc(C(F)(F)F)c2)CCN1Cc1ccccc1 (stereo not given) 5.73%
O=C1NN(c2ccccc2)C(=O)/C1=C/c1ccc(Sc2cccc3ccccc23)o1 9.56%
O=Cc1ccc(-c2cccc(C(=O)O)c2)o1 8.85%
CCSc1ccccc1C(=O)N1CCN(c2ccccc2F)CC1 4.24%
CC(C)c1ccc(C2/C(=C(\O)c3ccc4c(c3)OCCO4)C(=O)C(=O)N2CCN2CCOCC2)cc1 (stereo not given) 10.8%
N#C/C(=C\c1ccncc1)c1nc2ccccc2[nH]1 -51.6%
Cc1ccc2nc(/C(C#N)=C/c3ccc(O)c(O)c3)[nH]c2c1 36.8%
Cn1c(CSCc2ccc(F)cc2)nnc1SCC(=O)N1CCN(c2ccccc2)CC1 29.3%
